# Reference: PubChem BioAssay (NCI)
# About 83,000 compounds went through this panel and 20% of them were active in at least one assay; those are over-represented in the sample as a whole.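 Plates (96-well) were seeded with cells, treated with compound at one concentration, and incubated for 48 hours before percent growth was determined.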 A number with no mark means an inactive call. Active and inactive are the calls of the source. Rule for the calls: active = growth percent below 10; inactive = the rest.
# Columns and labels:
# Assay in all cases: NCI-60 one-dose screen, 48 h (100 = growth as untreated, 0 = no growth, -100 = all killed)
# [1] = tested on: SK-MEL-2 melanoma; conditions: 10 µM unless noted
# [2] = tested on: EKVX NSCLC; conditions: 10 µM
# [3] = tested on: SN12C renal; conditions: 10 µM unless noted
# [4] = tested on: UO-31 renal; conditions: 10 µM unless noted
# [5] = tested on: TK-10 renal; conditions: 10 µM unless noted
# [6] = tested on: ACHN renal; conditions: 10 µM unless noted
# [7] = tested on: CAKI-1 renal; conditions: 10 µM unless noted
# [8] = tested on: A498 renal; conditions: 10 µM unless noted
# [9] = tested on: CCRF-CEM leukemia; conditions: 10 µM
# [10] = tested on: MOLT-4 leukemia; conditions: 10 µM unless noted
Compound,growth [1],growth [2],growth [3],growth [4],growth [5],growth [6],growth [7],growth [8],growth [9],growth [10]
COc1ccc(Cn2cc3c(c2-c2ccc(OC)cc2)CCc2cnoc2-3)cc1,31%,49.4%,26.5%,25.7%,69.1%,30.7%,14.8%,3.78% (active),9.28% (active),23.7%
CCOC(=O)C1=C(C(F)(F)F)NC(=O)NC1CN1C(=O)c2ccccc2C1=O (centres undefined),109%,104%,104%,102%,122%,120%,114%,118%,-21.1% (active),70.5%
C/C(=N\Nc1ccc(Cl)cn1)c1ccccn1,28.3%,8.35% (active),15.3%,-2.91% (active),33.6%,2.81% (active),5.04% (active),-25.2% (active),2.72% (active),2.11% (active)
CC(=O)NNC(=O)c1sc(NC(C)=O)nc1C,35.3%,115%,99.4%,89.1%,95.2%,106%,115%,100%,88.1%,94.1%
Nc1cc2c(cc1Br)[nH]c(=O)c1ccccc12,40.2%,49.5%,39.8%,48.1%,44%,22.5%,52.9%,56%,47.1%,20.9%
CCCC(C)c1cc(Cc2cc(Cl)cc(Cl)c2O)c(O)c(Cc2cc(Cl)cc(Cl)c2O)c1 (centres undefined),1.41% (active),6.21% (active),5.5% (active),6.1% (active),17.4%,0.12% (active),15.6%,-29.8% (active),6.76% (active),-8.73% (active)
CCCCCCCCCCCCCCCCCC1=NCCN1CS(=O)(=O)O,69.9%,80.1%,53.2%,16.6%,89.4%,47.7%,17.3%,87.2%,-5.55% (active),12.3%
Cc1ncc(C(=O)Nc2ccc(CN3CCN(C)CC3)c(C(F)(F)F)c2)cc1C#Cc1c(N)ncc2ccc(F)cc12,0.14% (active),-7.75% (active),19.1%,6.12% (active),-89.2% (active),-15.8% (active),20.8%,-65.1% (active),-47.6% (active),-57.9% (active)
Oc1ccccc1/C=N/N=C/c1c(O)ccc2ccccc12,92.4%,72.1%,85.1%,42.9%,101%,80%,91.6%,–,7.8% (active),57.7%
